Source: PubChem (National Center for Advancing Translational Sciences (NCATS))
Most compounds without a hit are left out; they make up all but 12% or so of the library.
Sfp inh = Sfp phosphopantetheinyl transferase inhibition. Potency, µM, for inactives: largest response in the series, negative = inhibition, usual class: inhibitors. 310,000 tested, 3.5% active. AID 1490. Biochemical Sfp PPTase activity, qHTS;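 also: the enzyme is Sfp with the accession as filed and its product quenches rhodamine fluorescence; 0% = enzyme reaction without inhibitor and -100% = no enzyme wells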
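Reaction rates are the 30-min fluorescence difference (ex 525, em 598 nm) in wells containing 15 nM Sfp, 5 uM rhodamine-CoA and 12.5 uM BHQ-2-YbbR at pH 7.6 with 10 mM MgCl2.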
JMJD2A Tudor = JMJD2A Tudor domain (human) inhibition; Potency, µM (doses to about 114 µM), for the others: at the highest dose activity change, negative = inhibition, hits mostly inhibitors; O75164; 390,000 tested, 4.4% active; AlphaScreen JMJD2A-Tudor / H3K4me3 peptide binding; also: % is scaled to controls: 0 for no effect and ±100 for the full control effect; nearly all actives have a fitted effect of over 50% in size
HP1b binding inh = blocks HP1-beta chromodomain binding to methylated histone tails; Potency, µM (doses to about 114 µM), for inactives: top-dose activity change, negative = inhibition, most hits filed as inhibitors; AlphaScreen HP1-beta / biotin-H3K9me3 peptide binding; P83916; AID 540317; 390,000 tested, 0.56% active; also: nearly all actives have a fitted effect of over 70% in size
Target sequence (P83916 whole entry, looked up): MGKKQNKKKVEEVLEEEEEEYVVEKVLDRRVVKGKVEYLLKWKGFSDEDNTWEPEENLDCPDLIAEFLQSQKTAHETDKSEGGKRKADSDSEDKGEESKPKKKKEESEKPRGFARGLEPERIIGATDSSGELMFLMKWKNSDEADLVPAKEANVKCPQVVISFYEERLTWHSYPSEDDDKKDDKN
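HP1-beta protein (50 nM final) preincubated 30 min at room temperature with biotinylated H3(1-18)K9me3 peptide (50 nM) in PBS pH 7.4, 0.01% Tween-20, then compound added for 30 min. AlphaScreen streptavidin donor/nickel chelate acceptor beads (10 ug/mL final), 30 min dark, luminescence read.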
PLK1 PBD block = PLK1 (human) polo-box domain binding inhibition | Plk1 PBD binding of FITC phosphopeptide, fluorescence polarization | Potency, µM, for inactives: max response, negative = inhibition, hits mostly inhibitors | 360,000 tested, 2.8% active | AID 720504; also: series mostly up to about 57 µM; % is scaled to controls: 0 for no effect and ±100 for the full control effect; nearly all actives have a fitted effect of over 65% in size
BAZ2B block = inhibitors of human BAZ2B bromodomain; 360,000 tested, 4.4% active; AlphaScreen BAZ2B-H3K14Ac peptide displacement; Potency, µM (highest dose often 114 µM), inactives show at the top dose activity change, negative = inhibition, most hits filed as inhibitors; Q9UIF8; also: % is scaled to controls: 0 for no effect and ±100 for the full control effect; nearly all actives have a fitted effect of over 60% in size
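AlphaScreen luminescence quantifies BAZ2B engagement of H3K14Ac peptide; the protein and biotinylated peptide are both at 50 nM final, buffer PBS pH 7.4 with 0.01% Tween-20, all steps at room temperature.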
G9a inh = G9a (human) methyltransferase inhibition; Potency, µM (doses to about 102 µM), without a hit: top-dose activity, negative = inhibition, actives largely listed as inhibitors; Q96KQ7; G9a H3K9 monomethylation, AlphaScreen, 2 h; 350,000 tested, 8.8% active; also: % is scaled to controls: 0 for no effect and ±100 for the full control effect; nearly all actives have a fitted effect of over 75% in size
Target sequence (Q96KQ7 913-1193 limits assumed): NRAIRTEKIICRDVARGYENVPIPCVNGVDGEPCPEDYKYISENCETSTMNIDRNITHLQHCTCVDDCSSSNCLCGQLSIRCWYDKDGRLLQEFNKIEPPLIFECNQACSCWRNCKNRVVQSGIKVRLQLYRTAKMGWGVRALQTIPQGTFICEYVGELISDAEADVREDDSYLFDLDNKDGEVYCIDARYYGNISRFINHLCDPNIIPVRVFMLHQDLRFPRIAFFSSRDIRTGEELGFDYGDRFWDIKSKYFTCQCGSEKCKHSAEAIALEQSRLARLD
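Step 1: enzyme (final 20 nM) with compound, 15 min RT. Step 2: substrate peptide 500 nM and SAM 20 uM, 2 h RT. Step 3: anti-H3K9me1 antibody and AlphaScreen beads, 10 min, then plate read.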
The depositor's hits bear a star; ? = inconclusive; / = no result shown; [ ] = remark or other dose. Calls follow the shape of the dose curve; as a rule, active = well fitted curve in the direction sought with a large enough effect; inconclusive = small, poorly fitted or top-dose-only effect, or another doubt; inactive = no such curve, though single readings can be large; an effect the other way counts as inactive or inconclusive. Potency is read from the fitted curve at half-maximal effect.

SMILES	Sfp inh	JMJD2A Tudor	HP1b binding inh	PLK1 PBD block	BAZ2B block	G9a inh
O=C(C1=C[C@@H]2[C@H]3C(=O)N(c4ccccc4)C(=O)[C@H]3[C@@H](C(=O)c3ccc(Cl)cc3)N2C=C1)c1ccccc1	-9%	/	/	/	?	11µM*
CCOC(=O)CSc1[nH]c(=O)cc(C)c1C#N	2%	-18%	69%	-9%	-24%	-1%[59 µM]
CCc1ccc(-n2cccc2/C=C2/C(=N)N3C(=NC2=O)SN=C3S(C)(=O)=O)cc1	1%	56µM*	-3%	13µM*	40µM*	45µM*
O=C(NCC1CCCO1)c1nn2c(C(F)(F)F)cc(-c3ccc(Br)o3)nc2c1Br (stereo not given)	50µM*	-5%	-3%	-18%	2%	50µM*
Cc1ccc(S(=O)(=O)Cn2nnnc2C(CC(C)C)N2CCN(C)CC2)cc1 (stereo not given)	-18%	-6%	27%	-3%	-9%	/
CN(CCOc1ccccc1)C(=O)c1cc(S(=O)(=O)N2CCOCC2)c(Cl)cc1Cl	/	/	/	2%	/	/
COC1C=CC23c4cc5c(cc4CN(CC2O)C3C1)OCO5 (stereo not given)	-5%	/	/	/	/	-25%[2.33 µM]
O=C(NCc1ccc(F)cc1)C(c1ccccc1)c1ccccc1	10%	4%	58%	-4%	-5%	10%[59 µM]
CC(C)N1CCN(c2ccc(OC[C@@H]3CO[C@@](Cn4cncn4)(c4ccc(Cl)cc4Cl)O3)cc2)CC1	15%	/	/	/	/	-4%[21.5 µM]
O=C(c1ccc2nc[nH]c2c1)N1CCN(c2ncc(C(F)(F)F)cc2Cl)CC1	9%	-16%	15%	-1%	-31%	1%
C=CC[C@]12CC=CC(=O)[C@@]1(O)O[C@H](c1ccc(OC)c(OC)c1)[C@H]2C	/	-18%	26%	0%	/	/
O=C1CN(c2nc(-c3cccnc3)nc3scc(-c4ccccc4)c23)CCN1	-10%	1%	36%	3%	-29%	40µM*
CCCCC(C(=O)N/N=C/c1ccccn1)C(=O)N/N=C/c1ccccn1	35µM*	-12%	44%	3%	7%	?
COCCNc1cc(-c2ccccc2C(F)(F)F)ncn1	-26%	/	/	/	/	/
COc1ccccc1Nc1nc(-c2sc(NC(=O)c3ccccc3)nc2C)cs1	1%	?	-2%	?	-38%	?
CC(=O)Oc1c(C)c(=O)n(C)c2ccccc12	17%	-1%	18%	-11%	3%	8%[59 µM]
COc1cc(C(c2c(C(=O)O)[nH]c3ccccc23)c2c(C(=O)O)[nH]c3ccccc23)ccc1OCc1ccccc1	-5%	?	?	8.4µM*	4%	18%[0.501 µM]
COc1ccc(C2CC(=O)C3=C(C2)Nc2ccccc2N(C(C)=O)C3c2ccco2)cc1 (stereo not given)	1%	-22%	8%	-1%	-4%	-11%[59 µM]
O=C(CN1CCN(C(=O)C2CCCO2)CC1)Nc1cc(Cl)ccc1Cl (stereo not given)	12%	2%	27%	0%	22%	-1%
COCCNC(=O)/C(C#N)=C/c1cccc(/C=C(\C#N)C(=O)NCCOC)c1	20µM*	-11%	0%	?	-3%	-9%[59 µM]
COc1ccccc1C(=O)NC(=O)COC(=O)c1nccnc1N	/	40µM*	11%	2%	/	/
CC(=O)Nc1c(Br)cc2c(c1Br)Cc1cc([N+](=O)[O-])ccc1-2	/	-13%	36%	-6%	/	/
COc1cccc(OC)c1-c1nn2c(-c3cc(-c4ccccc4)n[nH]3)nnc2s1	?	45µM*	-34%	19%	8.9µM*	3.5µM*
O=C(NCCc1ccccc1)C1CCN(Cc2cc3ccccc3n2Cc2cccc(Cl)c2)CC1	/	-20%	-5%	/	-11%	10%[59 µM]
N#C/C(=N\Nc1ccc([N+](=O)[O-])cc1)C(N)=S	45µM*	28µM*	35µM*	-24%	14µM*	/
SMILES	Sfp inh	JMJD2A Tudor	HP1b binding inh	PLK1 PBD block	BAZ2B block	G9a inh
Cc1ccc(-n2c(Cc3ccccc3)n[nH]c2=S)cc1	-16%	7.1µM*	-5%	-8%	-23%	2.2µM*
O=C(Cn1c(=O)oc2cc(S(=O)(=O)NCc3ccccc3)ccc21)NCc1ccccc1Cl	/	-2%	16%	/	-6%	7%[59 µM]
O=S(=O)(c1cccc(-c2n[nH]c(=S)n2-c2cccc(C(F)(F)F)c2)c1)N1CCOCC1	/	?	24%	-4%	/	/
O=c1c(CCc2ccccc2)nc2cnc(N3CCNCC3)nc2n1Cc1ccc(F)cc1	50µM*	/	/	/	/	2%[12.7 µM]
COc1ccc(NS(=O)(=O)c2cccc(NC(=O)c3ccc(Cl)nc3)c2)cc1	14%	-5%	6%	-5%	-24%	22%[12.7 µM]
C=C(CN(C)C)C(=O)c1ccc2c(c1)OCO2	/	14µM*	?	15µM*	/	/
CCCCCCCc1nc2sc3c(c2c(=O)n1N)CC(C)(C)OC3	7%	5%	23%	0%	0%	-9%
C=CC[n+]1c(-c2ccc(Cl)cc2Cl)csc1Nc1ccc(NC(C)=O)cc1	-3%	28µM*	?	-15%	28µM*	40µM*
Cc1ccc(NC(=O)C(=O)NCc2ccco2)cc1	/	-9%	30%	/	2%	7%[59 µM]
COc1ccc(Nc2nc(NCCN3CCOCC3)nc(Nc3ccc(OC)cc3)n2)cc1	-11%	?	-9%	4%	45µM*	?
Cc1ccc(-n2nc(C(=O)N3CCN(c4cccc(C(F)(F)F)c4)CC3)c3c4ccccc4n(C)c3c2=O)cc1	/	-11%	26%	/	/	-13%[59 µM]
Cc1nc2ncccn2c1-c1csc(Nc2ccccc2)n1	56µM*	?	-18%	-22%	-37%	25µM*
O=C1N=c2ccccc2=C1c1sc(NS(=O)(=O)Cc2ccccc2)nc1O	-5%	?	6%	?	?	-18%[59 µM]
CN=c1scc(-c2ccco2)n1/N=C/c1ccc(O)c(O)c1	50µM*	-27%[11.4 µM]	?	?	28µM*	11µM*
CC(C)(C)c1ccc(-n2ncc3c2CCCC3NC(=O)c2ccco2)cc1 (stereo not given)	/	/	/	0%	/	/
CN(Cc1cn[nH]c1-c1ccc(-c2ccccc2)cc1)CC1CCOCC1	11%	-19%	18%	-9%	-18%	-2%
O=C(Nc1ccc(N2CCCCC2)cc1)c1ccccn1	1%	?	?	-18%	?	45µM*
Cc1csc(Nc2ccc(Cl)cc2)n1	12%	-16%	4%	-11%	?	45µM*
COCCCN1C(=O)C(=O)/C(=C(/O)c2ccc(OC(C)C)c(C)c2)C1c1ccncc1 (stereo not given)	9%	-23%	22%	-4%	?	40µM*
